Laboratory results as given in PubChem BioAssay.
Results filed as inconclusive are left out. Activity calls are given as the source filed them.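 How the source made its calls, unless noted: active means viability loss from added drug above about 55%, and viability with drug at most 40%, in both replicates (limit read from the data, passing the limit was not always enough); inconclusive means both conditions met in only one replicate; inactive means neither replicate meets both conditions.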

Tests used:
[1] = reducers of endogenous Her2 protein level, primary screen, SKBR3 breast tumor cells, AlphaScreen, ATP viability (AID 461;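 active means Her2 level under about 52% in both replicate screens, with viability over 70% of control, limit read from the data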;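 on Her2 level: lower value means less Her2 protein in the cells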;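 on viability: percent of carrier control wells set as 100% viability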); details: 18-24 h, measured here: SKBR3 viability, ATP luminescence, at 10 µM
[2] = target: Receptor tyrosine-protein kinase erbB-2 (Homo sapiens) (UniProt P04626); experiment: as above; details: 18-24 h, at 10 µM, stronger effect = lower value
[3] = SK-BR-3 cell growth inhibitors, pilot screen, 24 h, human (AID 572;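 active means viability at or below 10% of carrier control in both of two separate runs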;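 further: compound exposure lasted between 18 and 24 h rather than exactly 24 h; 100% = carrier-treated control wells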); details: SK-BR-3 viability, CellTiter-Glo luminescence, at 10 µM, stronger effect = lower value
[4] = HUVEC growth inhibition – cell-based, human, primary screen (AID 575;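 active means viability at or below 30% in both replicate assays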;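 further: 100% = median of untreated cell wells with 0.1% DMSO on each plate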); details: HUVEC proliferation, CellTiter-Glo luminescence, 72 h; at 10 µM; stronger effect = lower value
[5] = growth inhibitors of H69AR lung tumor, primary screen, human, duplicate replicates (AID 580;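 active means viability at or under a set limit in both replicates, limit being median viability minus 3 SD, cut at about 48% in these data, passing the limit was not always enough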;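 further: 100% = mean luminescence of untreated wells and 0% = no signal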); details: H69AR lung tumor cells viability, ATP luminescence, 72 h; at 10 µM; stronger effect = lower value
[6] = reversal of MRP1-mediated doxorubicin resistance, pilot screen, H69AR cells, doxorubicin co-treatment (AID 601); details: CellTiter-Glo, 72 h, at 10 µM; for differential viability (reversal): stronger effect = higher value
[7] = 384-well plate pilot, post-Golgi transport modulator project, inhibition of yeast transport mutant growth (AID 636; in the data active means inhibition above about 31%); details: absorbance 615 nm, about 18 h, stronger effect = higher value
[8] = growth suppression of yeast trafficking mutant, preliminary HTS, modulators of trafficking downstream of Golgi apparatus project, 1536-format plate, OD 615 nm (AID 637; in the data active means inhibition above about 30%); details: yeast transport mutant growth, absorbance 615 nm, 18 h; stronger effect = higher value
[9] = OD615 S. cerevisiae growth inhibition, permissive medium, pilot counter-assay, permissive growth control for S. cerevisiae lifespan shortening project (AID 705;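 active means growth inhibition above 25% in both replicates, a cutoff set 3 SD above the mean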); details: OD615, 24 h, at 10 µM, stronger effect = higher value
[10] = Restrictive medium S. cerevisiae growth inhibition, OD615, pilot screen of yeast lifespan reduction project, restrictive growth control (AID 706;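 active means growth inhibition above a set limit, 3 SD over mean compound inhibition, in both replicates, cut at about 43% in these data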;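 further: modified DeaD lifespan yeast strain shifted to restrictive glucose medium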); details: OD615, 48 h, at 10 µM, stronger effect = higher value
[11] = viability gain of MRP-1-high H69AR cells under doxorubicin, pilot screen, MRP-1 activator project, CellTiter-Glo, duplicate (AID 807;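 active means viability increase at or above a cutoff of the median across tested compounds plus 3 SD, cut at about 8.5% in these data, passing the limit was not always enough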;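 further: compound pretreatment 18-22 h then 72 h combined with doxorubicin; 0% = doxorubicin alone and 100% = vehicle without doxorubicin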); details: H69AR viability with doxorubicin, CellTiter-Glo luminescence; at 10 µM; stronger effect = higher value
[12] = growth suppression of beta-catenin knockout HCT116, pilot screen, human colon tumor cells (AID 823;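 active means cell viability at or below a set limit in both duplicate runs, the limit being the all-compound median minus 4 SD, cut at about 23% in these data, passing the limit was not always enough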;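 further: 0% = wells killed by 20 µM Hyamine and 100% = untreated DMSO cell wells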); details: CellTiter-Glo, 60 h, at 10 µM, stronger effect = lower value
[13] = growth suppression of PTEN-deleted HCT116, pilot screen, cell-based, HCT116 clonal line, CellTiter-Glo (AID 824;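 active means viability at or below 27.92% in each of two runs, the all-compound median minus 4 SD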;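 further: 0% = 20 µM Hyamine control and 100% = vehicle cell control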); details: 60 h, at 10 µM, stronger effect = lower value
[14] = inhibitors of the yeast RAM network, pilot screen, dse1pr::URA3 reporter, 5-FOA selection (AID 869;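 active means inhibition over a set limit, the all-compound mean plus 3 SD, in both replicate runs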;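 further: 0% = DMSO wells with no growth and 100% = 10 µM 1-NA-PP1 with full growth; RAM network block rescues cells from 5-FOA so hits raise OD615 growth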); details: S. cerevisiae dse1pr::URA3 5-FOA growth, OD615, 2 d; at 10 µM; stronger effect = higher value; strain carries analog-sensitive mutant Cbk1 kinase
[15] = RAM signaling pathway blockade in yeast – S. cerevisiae, Pdr1DBD-CYC8 efflux-inhibited sensitized strain, primary screen (AID 1298;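 active means RAM network inhibition above 8.4% in each of two replicates, 3 SD over the compound average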;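 further: 0% = DMSO untreated cells without growth and 100% = 10 µM 1-NA-PP1 full growth; higher means more yeast growth rescued from 5-FOA killing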); details: S. cerevisiae cbk1-as DSE1-URA3 strain, 5-FOA growth OD615, 2 d; at 50 µM; stronger effect = higher value
[16] = H69AR cells + 2 uM doxorubicin, measured here: viability with 2 uM doxorubicin, stronger effect = lower value
[17] = H69AR cells, compound alone cytotoxicity

Receptor tyrosine-protein kinase erbB-2 (Homo sapiens), sequence (P04626 whole entry, looked up): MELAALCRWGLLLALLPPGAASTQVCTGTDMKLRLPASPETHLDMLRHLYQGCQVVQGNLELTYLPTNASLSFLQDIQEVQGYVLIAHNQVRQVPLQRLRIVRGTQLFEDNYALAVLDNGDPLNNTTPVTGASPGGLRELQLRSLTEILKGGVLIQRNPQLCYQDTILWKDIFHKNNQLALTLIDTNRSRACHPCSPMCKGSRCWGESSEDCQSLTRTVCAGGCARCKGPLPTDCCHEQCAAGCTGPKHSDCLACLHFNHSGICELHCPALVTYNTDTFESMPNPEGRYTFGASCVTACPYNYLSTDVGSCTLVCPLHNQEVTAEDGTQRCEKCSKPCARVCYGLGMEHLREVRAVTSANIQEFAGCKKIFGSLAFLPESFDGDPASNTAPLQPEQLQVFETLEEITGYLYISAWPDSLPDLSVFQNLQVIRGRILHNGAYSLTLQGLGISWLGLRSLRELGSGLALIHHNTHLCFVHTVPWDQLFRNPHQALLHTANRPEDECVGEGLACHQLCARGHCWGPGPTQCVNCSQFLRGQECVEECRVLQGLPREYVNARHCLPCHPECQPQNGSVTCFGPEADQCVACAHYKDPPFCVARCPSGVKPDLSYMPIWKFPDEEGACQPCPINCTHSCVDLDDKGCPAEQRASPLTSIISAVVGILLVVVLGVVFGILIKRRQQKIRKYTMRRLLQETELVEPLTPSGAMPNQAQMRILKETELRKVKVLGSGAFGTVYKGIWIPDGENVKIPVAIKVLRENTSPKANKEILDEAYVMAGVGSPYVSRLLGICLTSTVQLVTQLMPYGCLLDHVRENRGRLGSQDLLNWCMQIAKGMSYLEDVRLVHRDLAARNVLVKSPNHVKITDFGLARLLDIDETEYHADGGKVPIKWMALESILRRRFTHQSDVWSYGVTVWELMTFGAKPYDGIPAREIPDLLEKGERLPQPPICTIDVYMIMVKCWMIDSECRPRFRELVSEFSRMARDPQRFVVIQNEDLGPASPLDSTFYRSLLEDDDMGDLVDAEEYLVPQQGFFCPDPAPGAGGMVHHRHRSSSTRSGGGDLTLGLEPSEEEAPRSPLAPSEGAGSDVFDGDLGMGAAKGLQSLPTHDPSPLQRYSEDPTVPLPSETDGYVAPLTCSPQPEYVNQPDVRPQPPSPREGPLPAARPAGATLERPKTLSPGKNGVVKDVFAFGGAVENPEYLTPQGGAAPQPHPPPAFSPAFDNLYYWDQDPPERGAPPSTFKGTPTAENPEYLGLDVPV

Row | Structure (SMILES) | viability [1] [%] | Her2 level [2] | viability [3] | viability [4] | viability [5] | differential viability (reversal) ([6]; H69AR cells + 2 uM doxorubicin) | viability [6, 16] [%] | viability [6, 17] [%] | inhibition [7] | inhibition [8] | growth inhibition [9] | growth inhibition [10] | viability increase [11] | viability [12] | viability [13] | inhibition [14] | RAM network inhibition [15]
1 | CC1CCN(c2nc3c(c(=O)[nH]c(=O)n3C)n2CCSc2ncccn2)CC1 | 96.5 | 97% (inactive) | 96.5% (inactive) | 109% (inactive) | 90.8% (inactive) | 0.415% (inactive) | 90.4 | 90.8 | -4.4% (inactive) | -5.17% (inactive) | 1.06% (inactive) | -2.73% (inactive) | -0.46% (inactive) | 102% (inactive) | 102% (inactive) | 2.46% (inactive) | 2.81% (inactive)
2 | CCOC(=O)N1CCN(C(=O)CSc2nnc(-c3cccc(Cl)c3)o2)CC1 | 82.5 | 96.5% (inactive) | 82.5% (inactive) | 86.1% (inactive) | 93.9% (inactive) | 7.46% (inactive) | 86.4 | 93.9 | 0.13% (inactive) | -2.95% (inactive) | -6.25% (inactive) | -10.5% (inactive) | -0.22% (inactive) | 105% (inactive) | 100% (inactive) | 2.61% (inactive) | 2.71% (inactive)
3 | COc1cccc(-c2nc(CS(=O)(=O)CC(=O)NCc3ccc(Cl)cc3)c(C)o2)c1 | 72.5 | 71% (inactive) | 72.5% (inactive) | 42.8% (inactive) | 87.9% (inactive) | 10.1% (inactive) | 77.8 | 87.9 | 0.4% (inactive) | -2.3% (inactive) | -8.85% (inactive) | -2.68% (inactive) | -3.55% (inactive) | 87.1% (inactive) | 89.3% (inactive) | 2.36% (inactive) | 5.41% (inactive)
4 | CC1CCCN(C(=O)C23CCC(C)(C(=O)C2)C3(C)C)C1 (stereo not drawn) | 99 | 92% (inactive) | 99% (inactive) | 103% (inactive) | 108% (inactive) | 15.3% (inactive) | 92.6 | 108 | -2.43% (inactive) | -3.17% (inactive) | -7.46% (inactive) | -8.69% (inactive) | -2.08% (inactive) | 97.7% (inactive) | 102% (inactive) | -0.565% (inactive) | 4.55% (inactive)
5 | Cc1nnc(SCC(=O)Nc2ccc3c4c(cccc24)CC3)n1C | 102 | 79% (inactive) | 102% (inactive) | 93.2% (inactive) | 86.9% (inactive) | 0.115% (inactive) | 86.8 | 86.9 | -6.08% (inactive) | -3.83% (inactive) | -0.36% (inactive) | -5.08% (inactive) | -4.3% (inactive) | 92.9% (inactive) | 89.8% (inactive) | 3.25% (inactive) | 3.77% (inactive)
6 | COc1cccc(NC(=O)c2nc3nc(C)cc(C(F)F)n3n2)c1 | 100 | 106% (inactive) | 100% (inactive) | 93.9% (inactive) | 84% (inactive) | -2.74% (inactive) | 86.8 | 84 | 1.47% (inactive) | 4.5% (inactive) | -11.3% (inactive) | -11.1% (inactive) | 1.69% (inactive) | 107% (inactive) | 101% (inactive) | 0.62% (inactive) | -0.33% (inactive)
7 | Cc1ccc2cccc(SCC(=O)N3CCOCC3)c2n1 | 103 | 89.5% (inactive) | 103% (inactive) | 61% (inactive) | 90.7% (inactive) | -0.48% (inactive) | 91.2 | 90.7 | -4.03% (inactive) | -3.5% (inactive) | 2.63% (inactive) | 24.3% (inactive) | -2.53% (inactive) | 98.9% (inactive) | 101% (inactive) | 2.27% (inactive) | 1.88% (inactive)
8 | COc1ccc(OC)c(NC(=O)c2cn(C)c(=O)c3cc(OC)c(OC)cc23)c1 | 104 | 104% (inactive) | 104% (inactive) | 97.2% (inactive) | 93.8% (inactive) | 5.68% (inactive) | 88.1 | 93.8 | -0.41% (inactive) | 28.7% (inactive) | -17.3% (inactive) | -19.3% (inactive) | -4.55% (inactive) | 99.6% (inactive) | 96.7% (inactive) | 0.435% (inactive) | 3.89% (inactive)
9 | CCOC(=O)c1ccccc1NC(=O)c1ccc2c(=O)n3c(nc2c1)CCCCC3 | 87.5 | 84.5% (inactive) | 87.5% (inactive) | 84.9% (inactive) | 84.4% (inactive) | -9.15% (inactive) | 93.5 | 84.4 | -4.53% (inactive) | 0.67% (inactive) | -5.51% (inactive) | -0.78% (inactive) | -1.73% (inactive) | 82.5% (inactive) | 81.2% (inactive) | 1.7% (inactive) | 18.8% (active)
